Assay results published in PubChem BioAssay (NCI).
Values joined by “and” are separate entries in the source; they are usually repeats but may differ in a detail not shown here. Equal values may be shown once. About 79,000 compounds went through this panel and 15% of them were active in at least one assay; those are over-represented in the sample as a whole. More than one record can exist for a structure, and the calls need not agree. Active and inactive are the calls of the source. Cut-off read from the data, not from the text of the source: active = growth inhibition above about 70%; inactive = the rest.

Assays:
[1] = NCI Yeast Anticancer Drug Screen. Data for the rad52 strain (AID 147);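 note: 0% = growth of vehicle-treated control cultures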; conditions: S. cerevisiae rad52 mutant growth inhibition, stronger effect = higher value
Summary of the method: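 Screen used a yeast mutant impaired in DNA repair. After compound exposure, growth was measured. Values reflect inhibition compared with vehicle-treated cells.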

[2] = NCI Yeast Anticancer Drug Screen. Data for the wt1 strain (AID 149);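 note: 0% = growth of vehicle-treated wt1 cultures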; conditions: S. cerevisiae wt1 strain (SPY 50644) growth inhibition, stronger effect = higher value
Summary of the method: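 Compounds are added to wt1 yeast cultures. Growth is then measured. Inhibition is expressed relative to vehicle-treated controls.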

[3] = NCI Yeast Anticancer Drug Screen. Data for the rad50EPP+ strain (AID 151);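 note: 0% = growth of vehicle-treated control cultures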; conditions: S. cerevisiae rad50 mutant strain, stronger effect = higher value
Summary of the method: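 Exposing the rad50EPP+ strain to each compound, growth was compared with vehicle-only cultures to give inhibition.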

[4] = NCI Yeast Anticancer Drug Screen. Data for the rad50 strain (AID 155);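 note: 0% = growth of vehicle-only cultures of the same strain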; conditions: S. cerevisiae rad50 strain growth inhibition, stronger effect = higher value
Summary of the method: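 Inhibition values express reduced yeast growth in compound-treated cultures relative to vehicle-treated controls.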

[5] = NCI Yeast Anticancer Drug Screen. Data for the mec2-1 strain (AID 157); conditions: S. cerevisiae mec2-1 strain, stronger effect = higher value
Summary of the method: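 Readout is yeast growth inhibition, normalised to vehicle-treated controls, in the mec2-1 strain exposed to compound.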

[6] = NCI Yeast Anticancer Drug Screen. Data for the rad14 strain (AID 159);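 note: 0% = growth of vehicle-treated control cultures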; conditions: S. cerevisiae rad14 strain growth inhibition, stronger effect = higher value
Summary of the method: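 A mutant yeast strain defective in DNA damage repair is treated with compound; inhibition of its growth is scored against untreated, vehicle-exposed cultures.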

[7] = NCI Yeast Anticancer Drug Screen. Data for the sgs1 mgt1 strain (AID 161);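 note: 0% = growth of cultures given vehicle only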; conditions: S. cerevisiae sgs1 mgt1 strain, stronger effect = higher value
Summary of the method: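 This yeast growth screen uses a strain with defined DNA-repair lesions; compound-treated growth is compared with vehicle-treated growth.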

[8] = NCI Yeast Anticancer Drug Screen. Data for the CLN2oe strain (AID 163);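 note: 0% = growth of vehicle-only control cultures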; conditions: S. cerevisiae CLN2oe strain, stronger effect = higher value
Summary of the method: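 Values reflect how much compound exposure reduced yeast growth, referenced to vehicle-exposed cells. Assay organism is a strain with a defined genetic change affecting cell-cycle control.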

[9] = NCI Yeast Anticancer Drug Screen. Data for the cln2 rad14 strain (AID 165);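 note: 0% = growth equal to vehicle treated cultures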; conditions: S. cerevisiae cln2 rad14 strain, stronger effect = higher value
Summary of the method: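 Relative to vehicle controls, growth inhibition of compound-treated cln2 rad14 yeast was recorded.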

[10] = NCI Yeast Anticancer Drug Screen. Data for the bub3 strain (AID 167); conditions: S. cerevisiae bub3 mutant strain, stronger effect = higher value
Summary of the method: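 Steps: expose the mutant yeast strain to compound; grow alongside vehicle-treated cultures; measure growth; express inhibition against the vehicle cultures.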

[11] = NCI Yeast Anticancer Drug Screen. Data for the mlh1 strain (AID 171);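 note: 0% = growth of vehicle-treated control cultures of the same strain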; conditions: S. cerevisiae mlh1 strain growth inhibition, stronger effect = higher value
Summary of the method: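 Steps: expose the defined-mutant yeast strain to compound; expose a parallel culture to vehicle; measure growth; express compound effect as inhibition relative to the vehicle culture.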

[12] = NCI Yeast Anticancer Drug Screen. Data for the mlh1 rad18 strain (AID 175); conditions: S. cerevisiae mlh1 rad18 strain growth inhibition, stronger effect = higher value
Summary of the method: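 Test agents were incubated with a yeast strain of defined genotype (DNA damage repair defect). Inhibition of growth was derived by comparison with vehicle-exposed cultures.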

[13] = NCI Yeast Anticancer Drug Screen. Data for the rad18 strain (AID 177); conditions: S. cerevisiae rad18 mutant growth inhibition, stronger effect = higher value
Summary of the method: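 A genetically defined yeast mutant impaired in DNA damage repair was treated with test compounds, then its growth was measured against cultures receiving vehicle alone.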

[14] = NCI Yeast Anticancer Drug Screen. Data for the wt2 strain (AID 169);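 note: 0% = growth of vehicle-treated yeast cultures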; conditions: S. cerevisiae wt2 strain growth inhibition, stronger effect = higher value
Summary of the method: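 Values express reduction in yeast growth under compound treatment, referenced to vehicle-treated cells.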

[15] = NCI Yeast Anticancer Drug Screen. Data for the sgs1 strain (AID 173);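 note: 0% = growth of vehicle-only control cultures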; conditions: S. cerevisiae sgs1 mutant, stronger effect = higher value
Summary of the method: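 Treat defined-mutant yeast with compound; measure growth; calculate inhibition relative to vehicle-treated cells.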

[16] = at 5.0 µM (retest, dose inferred, filed as 0.5)
[17] = at 50.0 µM (retest, dose inferred, filed as 5.0)

Measured: growth inhibition

CC(=O)CC(=O)/C=C/c1cccs1
inactive: [1]; at 1.2 µM -15% | [1]; at 3.7 µM -8% | [1]; at 11.0 µM 6% | [1]; at 33.0 µM 26% | [2]; at 1.2 µM -25% | [2]; at 3.7 µM -23% | [2]; at 11.0 µM -22% | [2]; at 33.0 µM -19% | [2]; at 100.0 µM 59% | [3]; at 1.2 µM 7% | [3]; at 3.7 µM 0% | [3]; at 11.0 µM 33% | [4]; at 1.2 µM -3% | [4]; at 3.7 µM -5% | [4]; at 11.0 µM 18% | [4]; at 50.0 µM 68.7% | [5]; at 1.2 µM -36% | [5]; at 3.7 µM -38% | [5]; at 11.0 µM -21% | [5]; at 33.0 µM 10% | [5]; at 50.0 µM 50% | [6]; at 1.2 µM -12% | [6]; at 3.7 µM -9% | [6]; at 11.0 µM 6% | [6]; at 33.0 µM 8% | [7]; [16] -16% | [7]; [17] 44% | [7]; at 50.0 µM 51.2% | [8]; at 1.2 µM -27% | [8]; at 3.7 µM -30% | [8]; at 11.0 µM -24% | [8]; at 33.0 µM 2% | [8]; at 100.0 µM 38% | [9]; [16] 15% | [9]; at 50.0 µM 32.1% | [10]; at 1.2 µM 2% | [10]; at 3.7 µM -10% | [10]; [16] -1% | [10]; at 11.0 µM -27% | [10]; at 33.0 µM 21% | [10]; [17] 53% | [10]; at 50.0 µM 19% | [11]; at 1.2 µM -21% | [11]; at 3.7 µM -24% | [11]; at 11.0 µM -1% | [11]; at 33.0 µM 16% | [12]; at 50.0 µM 64.8% | [13]; at 1.2 µM -20% | [13]; at 3.7 µM -26% | [13]; at 11.0 µM 12% | [13]; at 33.0 µM 20%
active: [1]; at 100.0 µM 86% | [3]; at 33.0 µM 89% | [3]; at 100.0 µM 92% | [4]; [16] 97% | [4]; at 33.0 µM 76% | [4]; [17] 100% | [4]; at 100.0 µM 92% | [5]; [16] 94% | [5]; [17] 99% | [5]; at 100.0 µM 77% | [6]; at 100.0 µM 89% | [9]; [17] 72% | [10]; at 100.0 µM 90% | [11]; at 100.0 µM 88% | [12]; [16] 100% | [12]; [17] 100% | [13]; at 100.0 µM 88%

CCn1ncc(N=O)c1N
inactive: [1]; at 1.2 µM 0% | [1]; at 3.7 µM 3% | [1]; at 11.0 µM 9% | [1]; at 33.0 µM 29% | [1]; at 100.0 µM 58% | [2]; at 1.2 µM 6% | [2]; at 3.7 µM 14% | [2]; at 11.0 µM 23% | [2]; at 33.0 µM 24% | [2]; at 100.0 µM 39% | [3]; at 1.2 µM 0% | [3]; at 3.7 µM -4% | [3]; at 11.0 µM 3% | [3]; at 33.0 µM 28% | [4]; at 1.2 µM -1% | [4]; at 3.7 µM -1% | [4]; [16] 27% | [4]; at 11.0 µM 6% | [4]; at 33.0 µM 24% | [4]; [17] 61% | [4]; at 100.0 µM 54% | [5]; at 1.2 µM 3% | [5]; at 3.7 µM 11% | [5]; [16] 8% | [5]; at 11.0 µM 23% | [5]; at 33.0 µM 37% | [5]; [17] 35% | [5]; at 50.0 µM 67% and 42% | [5]; at 100.0 µM 57% | [6]; at 1.2 µM -2% | [6]; at 3.7 µM 4% | [6]; at 11.0 µM 15% | [6]; at 33.0 µM 32% | [6]; at 100.0 µM 41% | [7]; [16] 21% | [7]; [17] 61% | [7]; at 50.0 µM 62.5% and 19.6% | [9]; [16] 9% | [9]; [17] 12% | [9]; at 50.0 µM 35.1% and 40.8% | [10]; at 1.2 µM 2% | [10]; at 3.7 µM 9% | [10]; [16] 41% | [10]; at 11.0 µM 33% | [10]; at 33.0 µM 64% | [10]; [17] 68% | [14]; at 1.2 µM 6% | [14]; at 3.7 µM 18% | [14]; at 11.0 µM 26% | [14]; at 33.0 µM 25% | [14]; at 100.0 µM 39% | [11]; at 1.2 µM 3% | [11]; at 3.7 µM 5% | [11]; at 11.0 µM 20% | [11]; at 33.0 µM 35% | [11]; at 100.0 µM 53% | [15]; at 1.2 µM 5% | [15]; at 3.7 µM 16% | [15]; at 11.0 µM 26% | [15]; at 33.0 µM 39% | [15]; at 100.0 µM 61% | [12]; [16] 33% | [13]; at 1.2 µM 1% | [13]; at 3.7 µM 8% | [13]; at 11.0 µM 9% | [13]; at 33.0 µM 51%
active: [3]; at 100.0 µM 71% | [10]; at 100.0 µM 78% | [12]; [17] 73% | [13]; at 100.0 µM 74%
81.4% (active) and 51% (inactive): [10]; at 50.0 µM
70.2% (active) and 51.5% (inactive): [4]; at 50.0 µM
87.3% (active) and 26.6% (inactive): [12]; at 50.0 µM

BrCc1ccccc1C(c1ccccc1)c1ccccc1
inactive: [1]; at 1.2 µM 9% | [2]; at 1.2 µM -2% | [2]; at 3.7 µM 34% | [3]; at 1.2 µM 1% | [3]; at 3.7 µM 6% | [3]; at 11.0 µM 8% | [3]; at 33.0 µM 9% | [3]; at 100.0 µM 15% | [4]; at 1.2 µM 8% | [4]; [16] 12% | [5]; at 1.2 µM 4% | [5]; at 3.7 µM 42% | [5]; [16] 21% | [6]; at 1.2 µM 3% | [6]; at 3.7 µM 64% | [7]; [16] 58% | [9]; [16] 49% | [10]; at 1.2 µM 4% | [10]; at 3.7 µM 56% | [10]; [16] 24% | [14]; at 1.2 µM -1% | [14]; at 3.7 µM 62% | [11]; at 1.2 µM 10% | [11]; at 3.7 µM 68% | [15]; at 1.2 µM 9% | [13]; at 1.2 µM 25%
active: [1]; at 3.7 µM 79% | [1]; at 11.0 µM 96% | [1]; at 33.0 µM 96% | [1]; at 100.0 µM 94% | [2]; at 11.0 µM 96% | [2]; at 33.0 µM 97% | [2]; at 100.0 µM 95% | [4]; at 3.7 µM 85% | [4]; at 11.0 µM 97% | [4]; at 33.0 µM 96% | [4]; [17] 96% | [4]; at 50.0 µM 98.1% | [4]; at 100.0 µM 93% | [5]; at 11.0 µM 95% | [5]; at 33.0 µM 96% | [5]; [17] 98% | [5]; at 50.0 µM 98.2% | [5]; at 100.0 µM 96% | [6]; at 11.0 µM 96% | [6]; at 33.0 µM 97% | [6]; at 100.0 µM 95% | [7]; [17] 98% | [7]; at 50.0 µM 97.9% | [9]; [17] 93% | [9]; at 50.0 µM 95.8% | [10]; at 11.0 µM 96% | [10]; at 33.0 µM 97% | [10]; [17] 97% | [10]; at 50.0 µM 97.3% | [10]; at 100.0 µM 94% | [14]; at 11.0 µM 97% | [14]; at 33.0 µM 96% | [14]; at 100.0 µM 95% | [11]; at 11.0 µM 97% | [11]; at 33.0 µM 97% | [11]; at 100.0 µM 96% | [15]; at 3.7 µM 84% | [15]; at 11.0 µM 97% | [15]; at 33.0 µM 97% | [15]; at 100.0 µM 96% | [12]; [16] 82% | [12]; [17] 97% | [12]; at 50.0 µM 98.3% | [13]; at 3.7 µM 89% | [13]; at 11.0 µM 96% | [13]; at 33.0 µM 97% | [13]; at 100.0 µM 96%
